# Test results from ChEMBL document CHEMBL3988442, “University of Dundee, Small-Polar-MMV Screening Library” (2021).
# Out of some 53,000 compounds screened, about 900 (1.7%) showed an effect of 50% or more. For the sample, strong results were picked, then their nearest neighbours and some compounds at random.
# System: Mycobacterium tuberculosis
# Assay: Cornell - Phenotypic assay to identify agents that inhibit growth of Mycobacterium tuberculosis
# Format: functional
# Set-up: scale not given: direction of the effect not stated beside the values
# Settings: 10 mM as filed; unlikely as a test dose
row,Structure (SMILES),Percent Effect [%]
1,Cc1ccc(C2(CN3CCN(Cc4cn(C)nc4C)CC3)CC2)cc1.Cl,56.88
2,CCc1ccc(CN2CCN(c3ncc(Cl)cn3)CC2)nc1,55.1
3,Cc1nc(CCN2CCC(Oc3ccccc3F)CC2)c(C)s1,4.042
4,CCOCC1CN(Cc2ccncc2)Cc2nn(C)cc21.O=C(O)C(F)(F)F.O=C(O)C(F)(F)F (stereo unspecified),12.3
5,CN(C)C(=O)C1(C)CN(Cc2cn(C)c3ccccc23)CCO1 (stereo unspecified),34.96
6,Cc1cccc(NC2CCN(C(=O)Nc3cc(F)ccc3F)CC2)n1,0.502
7,CCCc1cc(=O)[nH]c(-n2nc(-c3cccs3)cc2N)n1,94.38
8,COc1cccc(CC2CN(C3CC(C)(C)NC(C)(C)C3)CCO2)c1 (stereo unspecified),-51.86
9,CCCn1cc(C(=O)N2CCCC2(C)c2nc(C)cc(N)n2)cn1 (stereo unspecified),-4.951
10,N#Cc1ccc(C(=O)O)nc1/C=C/c1cccc(F)c1,2.587
11,O=C(O)C(F)(F)F.O=C(O)C(F)(F)F.c1cc(CN2CCc3ncc(CN4CCOCC4)n3CC2)cs1,-22.34
12,Cn1c(=O)c2c(c3ccccc31)OC(C)(C)CC2,17.08
13,CCc1c(O)nc(SCC(=O)Nc2ccccc2)n(C(C)CC)c1=O (stereo unspecified),65.15
14,COCc1nc2cc(NCc3cc[nH]n3)ccc2o1,106.8
15,CCc1ccc(S(=O)(=O)Nc2cc(C(=O)O)c(F)cc2F)s1,1.964
16,CCCn1nnnc1COc1ccc(C(=O)OC)cc1OC,7.789
17,COCC1COCCC12CCN(C(=O)COc1ccccc1C)CC2 (stereo unspecified),-10.81
18,CCOCc1cnc2n1CCN(C(=O)c1ccccc1)C2C (stereo unspecified),-22.66
19,CO[C@@H]1CC[C@@H](NS(=O)(=O)c2cn(C)nc2C)[C@H]1O,50.32
20,CO[C@H]1CCN(c2nnc(C)s2)C[C@@H]1Cc1ccccc1.O=C(O)C(F)(F)F,35.25
21,NC(=O)C1CN(C(=O)Nc2ccccc2SC2CCCC2)CCO1 (stereo unspecified),18.89
22,O=C(c1ccccc1F)N1CC[C@@H]2CN(c3ncccn3)CCO[C@@H]2C1,12.82
23,CN1CCOC(C)(C(=O)Nc2nccs2)C1 (stereo unspecified),-67.22
24,COC(=O)c1sccc1S(=O)(=O)N1CCC(Oc2cccnn2)CC1,10.5
25,COc1cccc2ncn(C(C)Cn3cccn3)c(=O)c12 (stereo unspecified),-18.84
26,CCc1ccc(CN2C[C@@H](c3nc(C)no3)C[C@H]3OCC[C@H]32)o1.O=C(O)C(F)(F)F,28.15

row,Structure (SMILES),Percent Effect [%]
1,CCn1cc(CN2CCC(c3ncc(Cl)cc3S(C)(=O)=O)CC2)c(C)n1,37.62
2,CCCS(=O)(=O)N1CCN(c2ccnc(N3CCCC3)n2)CC1,-0.1963
3,CC(C)CCC(=O)Nc1ccc2oc(=O)n(CCN(C)C)c2c1,-39.6
4,CC(=O)N1CCCC1c1ccnc(Nc2cncnc2)n1 (stereo unspecified),-12.16
5,Cc1nn(CC(C)C)c(N(C)C)c1CNCc1cc2ccccc2[nH]1,72.88
6,Fc1cc(F)cc(CN2CCC(c3cc4ncccc4cn3)CC2)c1,48.17
7,OCC1(Cc2ccc(Cl)cc2)CCN(Cc2ccccc2O)CC1,19.16
8,CC(C)CN1C[C@H]2C[C@H](C(=O)Nc3cccnc3)[C@@H](C1)O2,6.477
9,Cc1nc(C)n(CC2CCCN2CCCc2nc3ccccc3o2)n1 (stereo unspecified),0.1227
10,CCN1CCN(S(=O)(=O)c2c[nH]c(C(C)C)n2)c2ccccc21,19.57
11,Cc1nc(-c2cc(C(=O)NC(C)(C(=O)O)C(C)C)co2)cs1 (stereo unspecified),45.67
12,COCC(NC(=O)c1cnc(-c2ccncc2)nc1)c1ccnn1C (stereo unspecified),1.357
13,COc1cccc(CCC2CCCN(C(=O)c3ccccn3)C2)c1 (stereo unspecified),5.867
14,CCN1CCC(CNCc2c[nH]nc2C(C)(C)C)C1.Cl (stereo unspecified),10.08
15,CC(C)C(Sc1nnnn1C1CC1)C(=O)NCc1ccccc1 (stereo unspecified),-5.783
16,COCCC(=O)NCc1ccc(-c2ccccc2C(=O)O)cn1,57.39
17,NC(=O)c1cn[nH]c1C1CCCN1C(=O)COc1ccccc1 (stereo unspecified),6.51
18,Cc1ccc(N2CCCC3(COCCN(c4nccs4)C3)C2)nn1.O=C(O)C(F)(F)F.O=C(O)C(F)(F)F (stereo unspecified),20.96
19,CN(C)[C@H]1CCN(c2nc(C(C)(C)C)nc3c2cnn3C)C1,15.83
20,Cc1noc(NCc2ccc(F)cc2)n1,-8.844
21,Cc1nc(C)n(CC2CCCN(c3ncnc4sccc34)C2)n1 (stereo unspecified),-6.342
22,CC1N(c2cnn(C)c2)C(=O)COC12CCN(Cc1ccco1)CC2.O=C(O)C(F)(F)F (stereo unspecified),2.626
23,Cc1cc(C)c2[nH]c(=O)c(CN3CCCC4(C3)CN(C)C(=O)O4)cc2c1 (stereo unspecified),65.13
24,CCN(CC(C)C#N)C(=O)CNc1cc(Cl)ccc1C(N)=O (stereo unspecified),-0.05585
25,O=C(NCC1CCCO1)Nc1nnc(C(F)(F)F)s1 (stereo unspecified),1.87
26,O=C(c1cc(COc2ccc3c(c2)OCO3)[nH]n1)N1CCCC(O)C1 (stereo unspecified),44.89

row,Structure (SMILES),Percent Effect [%]
1,COc1ccc2c(c1)OCC(Cc1ccc(C)nc1N)C2 (stereo unspecified),9.156
2,CCN(CCCNC(=O)Nc1ccccc1C(C)C)S(C)(=O)=O,-25.97
3,CC(C)(C)n1ncc2c(=O)[nH]c(N3CCN(CCO)CC3)nc21,21.4
4,CSCCCN1CCN(c2ccc(Cl)cn2)CC1,62.54
5,Cc1nc(N)cc(C2(C)CCCNC2)n1 (stereo unspecified),52.22
6,Cc1cccc(CS(=O)(=O)NCc2nn(C)c3c2CCCC3)c1,18.68
7,O=C1CCC(=O)N1CCOc1nc(-c2ccccc2Cl)no1,8.319
8,CC(C)CC(=O)N1CC(=O)c2sc(NCCc3ccccc3)nc2C1,-41.09
9,CS(=O)(=O)c1ccc(-c2ccccc2C(=O)O)cc1,-4.334
10,COc1ccc2c(c1)C(=O)N(C)C1(CCN(CC=C(C)C)CC1)N2,0.8841
11,OCCn1nccc1C1CCN(CCOc2ccccc2Cl)CC1,-31.74
12,NCc1ccccc1Sc1ccc(O)cc1.O=C(O)/C=C\C(=O)O,11.62
13,O=C(NC1CCN(Cc2cccc3c2OCCO3)CC1)c1cccs1,-12.52
14,Cc1[nH]nc2ncc(C(=O)N3CCCC3c3noc(C(C)C)n3)cc12 (stereo unspecified),24.5
15,COCCNc1cc(-c2ccccc2S(N)(=O)=O)c2cc[nH]c2n1,21.18
16,COCCN1CCC(CNC(=O)C2(c3ccc(Br)cc3)CCCC2)C1 (stereo unspecified),15.91
17,OC(COc1ccccc1Br)COC1CCOCC1 (stereo unspecified),10.03
18,CCCNC(=O)CNC(=O)c1scnc1C,-19.92
19,Cc1cc(NC(=O)Cc2ccccc2O)c[nH]c1=O,77.58
20,OCC1(CC2CCCCO2)CCN(c2cnc3ccccc3n2)CC1 (stereo unspecified),107
21,CNC(=O)C1(C)CN(Cc2cn(C)c3ccc(F)cc23)CCO1 (stereo unspecified),75.75
22,C[C@@H](O)CNC(=O)c1nc(Cc2c(Cl)cccc2Cl)no1,33.25
23,CC(C)c1cc(C(=O)N2CCN(c3ccncc3)CC2)n(C)n1,12.8
24,Fc1ccccc1-c1cccc(C2CCCN(C3CCOCC3)C2)n1 (stereo unspecified),36.89
25,Cc1cnn(C2CN(Cc3nc(-c4ccccn4)no3)C2)c1,-25.23
26,COc1ccc(-c2nc(CNC(C)Cn3cccn3)cs2)cc1 (stereo unspecified),49.5

row,Structure (SMILES),Percent Effect [%]
1,Cc1nn(CCO)c(C)c1CNC1CCOc2ccccc21.Cl (stereo unspecified),28.69
2,Cc1ccc(NCc2cccc3cn[nH]c23)cc1OC1CCOC1 (stereo unspecified),50.19
3,CN(C)C(=O)c1ccc2ccc(N3CCN(CC4CC4)CC3)n2c1,-12.17
4,O=C(c1ccncn1)N1C[C@H]2CCC[C@@]2(COCC2CCOCC2)C1,2.154
5,O=C(NCC(O)c1ccccc1)Nc1cccs1 (stereo unspecified),59.31
6,CCC(=O)N1CCC(c2nc(N3CCCC3)ncc2S(C)(=O)=O)CC1,-19.63
7,Cc1cccnc1CCNCC1(O)CCCN(CC2CCCCC2)C1=O (stereo unspecified),-24.48
8,Cc1cc(C2CCCN(C(=O)COc3ccc(F)cc3)C2)n[nH]1 (stereo unspecified),21.79
9,N#Cc1ccc(NC2CCN(c3ncccn3)CC2)cc1Cl,33.47
10,Cc1nn(CC(C)C)c(N(C)C)c1CNCc1cccnc1N(C)C,34.46
11,O=C(NCc1cccnc1)c1nc2c(s1)CCCN2C(=O)C1CC1.O=C(O)C(F)(F)F,6.625
12,Cc1ncccc1CNCC1CCN(CC(C)O)CC1 (stereo unspecified),-13.7
13,COc1cccc(CN2CCN(c3cccc(C(C)C)n3)CC2)c1F,57.83
14,Cn1cccc1C(=O)N1CC2(CCN(C(=O)c3cccnc3)C2)C1.O=C(O)C(F)(F)F,-3.792
15,Cc1ccc(N(C)C2CCCN(C(=O)Nc3ccc(F)cc3F)C2)cc1 (stereo unspecified),17.1
16,Cc1cnn(C2CCCN(C(=O)c3ccnc(-n4cncn4)c3)C2)c1 (stereo unspecified),-11.26
17,CN(C)C(=O)c1cncnc1-c1ccc(CNC(=O)C2CC2)cc1,37.26
18,O=S1(=O)C[C@@H]2[C@H](C1)N(Cc1cc(Cl)cc(Cl)c1)CCN2CC1CC1,85.08
19,COCCNC(=O)CCc1c(C)nn(-c2nc(C)c(C)c(=O)[nH]2)c1C,25.57
20,CNc1cc(CCNS(=O)(=O)c2ccccc2)nc(-c2ccccn2)n1,45.23
21,O=C(O)c1cc(/C=C/c2ccccc2)ncn1,65.58
22,Nc1nonc1C(=O)N1Cc2ccccc2OC2(CCOCC2)C1,-22.02
23,CC(C#N)CN(C)C(=O)CCNC(=O)OC(C)(C)C (stereo unspecified),19.92
